Data: paper PMC4336329 (PLoS ONE, 2015)
Among all 310,000 compounds or so, about 14,000 (4.5%) showed an effect of 50% or more. Effects have a minus sign here. What follows is part of a selection rich in strong results, with near analogues and random picks from the rest.

Each molecule was assayed against human ether-à-go-go-related gene (hERG) potassium channel (human, UniProt Q12809) (assay: primary screen, population patch clamp on CHO cells stably expressing hERG; higher = less effect of the substance).
Sequence of human ether-à-go-go-related gene (hERG) potassium channel (Q12809 whole entry, looked up): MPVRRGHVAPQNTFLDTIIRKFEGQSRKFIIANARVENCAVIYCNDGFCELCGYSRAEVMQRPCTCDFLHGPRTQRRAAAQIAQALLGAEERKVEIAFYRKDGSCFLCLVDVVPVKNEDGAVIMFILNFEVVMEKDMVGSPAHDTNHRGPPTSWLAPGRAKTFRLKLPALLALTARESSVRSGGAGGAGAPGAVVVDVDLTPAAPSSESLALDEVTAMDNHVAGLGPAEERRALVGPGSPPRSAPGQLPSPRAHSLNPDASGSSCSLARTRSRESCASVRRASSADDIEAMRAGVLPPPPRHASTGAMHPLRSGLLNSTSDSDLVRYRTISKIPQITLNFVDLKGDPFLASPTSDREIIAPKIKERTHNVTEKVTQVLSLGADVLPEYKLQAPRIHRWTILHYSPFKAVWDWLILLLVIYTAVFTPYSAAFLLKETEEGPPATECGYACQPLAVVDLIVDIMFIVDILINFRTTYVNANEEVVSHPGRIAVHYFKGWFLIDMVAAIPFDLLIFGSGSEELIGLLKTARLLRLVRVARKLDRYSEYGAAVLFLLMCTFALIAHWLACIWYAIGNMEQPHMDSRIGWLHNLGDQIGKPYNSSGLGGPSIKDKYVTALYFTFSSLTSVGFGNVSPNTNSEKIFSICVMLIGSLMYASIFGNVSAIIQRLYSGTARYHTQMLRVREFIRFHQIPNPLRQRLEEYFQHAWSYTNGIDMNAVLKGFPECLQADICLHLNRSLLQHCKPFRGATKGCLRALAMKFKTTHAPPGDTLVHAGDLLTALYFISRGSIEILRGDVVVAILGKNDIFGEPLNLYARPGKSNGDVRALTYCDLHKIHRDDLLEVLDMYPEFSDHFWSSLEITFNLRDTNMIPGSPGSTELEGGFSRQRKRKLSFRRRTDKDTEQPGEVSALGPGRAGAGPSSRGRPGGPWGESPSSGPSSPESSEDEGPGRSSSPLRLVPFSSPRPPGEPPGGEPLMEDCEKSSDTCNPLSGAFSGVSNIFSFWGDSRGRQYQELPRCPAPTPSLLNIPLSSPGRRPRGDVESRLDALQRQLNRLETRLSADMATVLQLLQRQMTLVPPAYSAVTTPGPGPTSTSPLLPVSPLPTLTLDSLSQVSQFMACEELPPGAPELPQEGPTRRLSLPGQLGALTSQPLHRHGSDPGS
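Further: peak tail current of the secondary pulse compared with the same well before compound.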

Row | Structure (SMILES) | hERG current change (%, negative = inhibition) at 10uM
1 | C/C(=N\NC(=O)c1ccc(C)cc1C)c1ccc(-n2ccnc2)cc1 | -16.6%
2 | O=C(N/N=C\c1ccco1)Nc1cccc(Cl)c1 | -5.83%
3 | Cc1ccccc1S(=O)(=O)Cc1ccc(C(=O)N2CCN(c3ccc(F)cc3)CC2)o1 | -64.3%
4 | N/C(=N\OC(=O)CCCOc1ccccc1)c1ccccc1 | 7.28%
5 | COCCN(C(=O)CSc1nnc(-c2ccccc2C)n1C)c1c(N)n(Cc2ccccc2)c(=O)[nH]c1=O | 38.4%
6 | CCN(CC(=O)NC1CCS(=O)(=O)C1)C(=O)COc1ccccc1-c1ccccc1 (centres unmarked) | 11.7%
7 | CCOc1cc(/C=N/NC(N)=O)cc(Br)c1OCc1ccccc1 | 3.4%
8 | CCC(O)(CCN1CCCCC1)c1ccccc1 (centres unmarked) | -5.84%
9 | COc1cccc(C2CC(c3c(F)cccc3Cl)n3nc(N)nc3N2)c1 (centres unmarked) | -2.6%
10 | COCCN(C(=S)Nc1cc(C)cc(C)c1)C(C)c1cccnc1 (centres unmarked) | -58.4%
11 | Cc1cc(CNC(=O)c2cccc([N+](=O)[O-])c2C)c2ccccc2n1 | -53%
12 | CCN(C(=O)COC(=O)C1CCN(S(=O)(=O)c2ccc3c(c2)OCCO3)CC1)C1CCCCC1 | -2.31%
13 | CCn1c(SCC(=O)NC2CC2)nnc1-c1cccc(OC)c1 | -66.6%
14 | NC(=O)c1ccccc1NC(=O)NC1CCCCC1 | -6.68%
15 | CC(=O)N1CCc2cc(Br)cc(S(=O)(=O)NCCCN3CCC(C)CC3)c21 | -16.8%
16 | COc1ccc(NC(=O)Nc2nnc(C(C)(C)C)s2)cc1 | -18.8%
17 | CCN(CC)CCCCN1c2ccccc2Sc2ccccc21.Cl | -61.7%
18 | Fc1ccc(CNc2nc(-c3cccnc3)nc3ccccc23)cc1 | -50.4%
19 | CCOC(=O)C1=NN(c2ccc(Cl)cc2)C(c2ccccc2)CC1=O (centres unmarked) | -5.12%
20 | O=C(O)C1CCN(C(=O)c2ccco2)CC1 | 9.94%
21 | COc1cc(C(=O)NC(C)c2ccc3ccccc3c2)cc(Cl)c1O (centres unmarked) | 4.57%
22 | CS(=O)(=O)Nc1ccc(C2=NN(C(=O)c3ccco3)C(c3cccc(F)c3)C2)cc1 (centres unmarked) | -78.3%
23 | CCCOC(=O)c1ccc(O)cc1 | 16.5%
24 | O=C(CN1CCC(Cc2ccccc2)CC1)N1CCc2ccccc2C1 | -69.3%

Row | Structure (SMILES) | hERG current change (%, negative = inhibition) at 10uM
25 | Cc1ccc(SCCOCCN2CCc3ccccc3C2)cc1 | -60.5%
26 | Cc1cccc(C)c1NC(=O)CNC(=O)C1CCCC1 | 2.19%
27 | COc1ccc(-c2cc3nc(C)cc(N)n3n2)cc1 | 3.53%
28 | COc1ccccc1C(=O)OCC(=O)Nc1cc(S(=O)(=O)N2CCOCC2)ccc1N1CCCC1 | -7.82%
29 | Cc1cc(SCC(=O)N2CCN(C(=O)c3ccco3)CC2)c(C)cc1Br | -62.3%
30 | CC(=NCCO)c1c(O)n(C2CCCCC2)c(=O)[nH]c1=O | -5.36%
31 | CN(C)C1(CNC(=O)c2ccc(Cl)c(S(=O)(=O)NCc3ccco3)c2)CCCCC1 | -37.3%
32 | CCN(CC)S(=O)(=O)c1ccc2c(c1)N(CC(=O)N(CCc1ccncc1)C(C)C)C(=O)CO2 | -53.3%
33 | NS(=O)(=O)c1ccc(CCNC(=S)NC2CCCC2)cc1 | 11.2%
34 | O=C(CN1CCN(C(=O)c2ccc(-c3nc4ccccc4s3)o2)CC1)Nc1ccc(F)cc1 | -72.3%
35 | O=C(c1ccncc1)N1CCN(C(=O)c2ccncc2)CC1 | 12%
36 | CCOC(=O)N1CCN(Cc2nc(N)nc(Nc3ccc(C)cc3)n2)CC1 | -57.2%
37 | COCCCNC(=O)c1cn(Cc2c(F)cccc2Cl)nn1 | -3.65%
38 | O=C(NCCCN1CCOCC1)c1ccc(CS(=O)(=O)c2ccc(Br)cc2)o1 | -6.32%
39 | CCOc1ccc(-c2nnc3ccc(SCC(=O)NCc4ccco4)nn23)cc1 | -8.72%
40 | C/C(=N/O)c1cc(C(C)(C)C)c(O)c(C(C)(C)C)c1 | 14.6%
41 | COc1ccc(N2CCN(C(=O)COc3ccc4ccccc4c3)CC2)cc1 | 5.36%
42 | Fc1ccc(-c2nnn(Cc3nc4ccccc4s3)n2)cc1 | -11.2%
43 | O=C(Nc1ccc(O)cc1C(=O)O)c1ccc2c(c1)C(=O)N(Cc1ccco1)C2=O | -16.8%
44 | Cc1ccc(C(=O)NCN2CCN(c3ccc(F)cc3)CC2)cc1 | -28.9%
45 | NC(=O)CSc1nnc(NC(=O)c2cccc(S(=O)(=O)N3CCCCC3)c2)s1 | 25.3%
46 | COc1cccc(CC2(CO)CCCN(Cc3cn[nH]c3-c3ccccc3)C2)c1 (centres unmarked) | -49.9%
47 | COCc1[nH]nc2c1C(c1c(F)cccc1Cl)C(C#N)=C(N)O2 (centres unmarked) | -3.01%
48 | O=C(c1oc2ccccc2c1CSCc1ccccc1)N1CCN(c2ncccn2)CC1 | 1.59%

Row | Structure (SMILES) | hERG current change (%, negative = inhibition) at 10uM
49 | FC(F)(F)c1cnc(Oc2ccccc2-c2nnc(-c3ccc(Cl)cc3)o2)c(Cl)c1 | -1.52%
50 | O=C(CN1CCN(CC(=O)Nc2ccccc2C(F)(F)F)CC1)Nc1ccccc1F | -30.2%
51 | CCOC(=O)C1CCN(C(=O)C(C)c2ccc([N+](=O)[O-])cc2)CC1 (centres unmarked) | -21.4%
52 | COc1ccccc1NS(=O)(=O)c1ccc(O)c(NC(=S)NCC2CCCO2)c1 (centres unmarked) | 7%
53 | CCOC(=O)N1CCN(Cc2nc(N)nc(Nc3ccc(Cl)cc3)n2)CC1 | -72.4%
54 | CCOC(C(=O)OCC(O)CN(CC)CC)(c1ccccc1)c1ccccc1.Cl (centres unmarked) | -5.25%
55 | CCN(c1ccc(OC)cc1)S(=O)(=O)c1csc(C(N)=O)c1 | 6.68%
56 | COC(=O)[C@@H]1C[C@@H]2CC[C@@H](O)C[C@@H]2N1Cc1ccc(Cl)cc1 | 23.7%
57 | Cc1sc(NC(=S)NC(=O)c2ccc(C(C)(C)C)cc2)c(C#N)c1C | 6.48%
58 | COc1ccc(-n2c(SCC(=O)NCCCN3CCCC3=O)nnc2C(C)N2CCCCC2)cc1 (centres unmarked) | 43.4%
59 | COc1ccc(NC(=O)CSc2nnc(Cc3ccccc3)c(=O)n2N)c(OC)c1 | -18.1%
60 | CCN(CCCNC(=O)CC1Oc2ccc(C)cc2NC1=O)Cc1ccccc1 (centres unmarked) | -61.5%
61 | CCSc1ccccc1C(=O)N1CCCC1 | -5.81%
62 | CCOCCCNC(=O)c1cc(Sc2ccc(C)cc2)nc2ccccc12 | -19.3%
63 | Clc1ccc2c(NCc3ccccn3)ccnc2c1 | -39.7%
64 | CN(Cc1nc(Cc2cccc(C(F)(F)F)c2)no1)C1CC(C)(C)NC(C)(C)C1 | -12.3%
65 | CCC(Sc1nc2cc3c(cc2c(=O)n1Cc1ccco1)OCO3)C(=O)NCCOC (centres unmarked) | -63.6%
66 | Cc1ccc(C(=O)NC(=S)Nc2ccccc2C(F)(F)F)cc1 | 16.3%
67 | COc1cc(OC)cc(C(=O)N2CCN(C3CCCCC3)CC2)c1.O=C(O)C(=O)O | -23.4%
68 | COc1ccc2[nH]c(=O)c(CN(CC3CCCO3)C(=S)Nc3cccc(C)c3)cc2c1 (centres unmarked) | 16.3%
69 | Cc1ccc(-c2noc(CSc3nc(N)cc(N)n3)n2)cc1 | -4.24%
70 | Cc1cc[n+](Cc2ccccc2)cc1.[O-][Cl+3]([O-])([O-])[O-] | 18.9%
71 | CCOC(=O)N1CCN(CC(=O)N2c3ccccc3CC2C)CC1.O=C(O)C(=O)O (centres unmarked) | 10.4%
72 | COc1ccc(CN(C)C(=O)CCCNC(=O)c2ccc(Cl)cc2)cc1 | -26.6%

Row | Structure (SMILES) | hERG current change (%, negative = inhibition) at 10uM
73 | Clc1ccc(CNCc2cccs2)cc1Cl | 7.52%
74 | Cn1c(CCN2CCOCC2)nc2cc(NC(=O)COc3ccc([N+](=O)[O-])cc3)ccc21 | -21.1%
75 | O=C(c1cccs1)N1CCN(c2ccc(Cl)cc2)CC1 | -13.4%
76 | Cc1ccccc1C1CC(c2ccc(Br)cc2)Nc2nc(N)nn21 (centres unmarked) | -52.3%
77 | COc1ccc(-c2nn(C)c3sc(C(=O)NCCN(C)C)cc23)cc1OC | 15.4%
78 | CCOC(=O)c1[nH]c2ccc(Br)cc2c1NC(=O)CCN1CCOCC1 | 2.43%
79 | O=C(NC1CCCN(Cc2ccc(Cl)cc2)C1)c1ccnc(Cl)c1 (centres unmarked) | -38.6%
80 | CCC(=O)c1ccc(OCC(O)CNC2CCCC2)cc1 (centres unmarked) | 2.52%
81 | CCCCCn1c(=NC(=O)c2cccnc2)c(C#N)cc2c(=O)n3cccc(C)c3nc21 | -54.8%
82 | CCOC(=O)C1=C(c2ccccc2)NC(N)=NC1c1ccc(OCc2ccc(Cl)cc2)c(OC)c1 (centres unmarked) | -36.8%
83 | COc1ccc(OC)c(S(=O)(=O)Nc2cccc3ccc(O)cc23)c1 | 6%
84 | COCCNC(=O)/C(C#N)=C/c1ccc(N2CCOCC2)o1 | 9.87%
85 | COc1ccc(-c2cc(C(=O)NCCCN3CCCC3=O)c3ccccc3n2)cc1OC | -64.7%
86 | CCOC(=O)CCSCC(=O)Nc1cc(C)on1 | -3.91%
87 | O=C(COC(=O)c1ccccc1C(=O)c1ccccc1)NCCc1ccc(Cl)cc1Cl | -31.9%
88 | N#Cc1c2c(c(Nc3ccccc3)n3c1nc1ccccc13)CCC2 | 19.5%
89 | CN(C)CCCCCCCCCCC(=O)/C=N/O.Cl | -9.03%
90 | CCOc1ccc(C2/C(=C(\O)c3ccc4c(c3)OCCO4)C(=O)C(=O)N2CCCN2CCOCC2)cc1OC (centres unmarked) | 3.69%
91 | CC(=O)c1c(C)[nH]c(C(=O)COc2ccc3c(C)cc(=O)oc3c2)c1C | 7.54%
92 | Cc1cc([N+](=O)[O-])ccc1NCc1ccc2c(c1)OCCO2 | 5.37%
93 | COc1ccc(C(=O)N[C@H]2CCCCNC2=O)cc1OC1CCN(C(C)C)CC1 | 15.3%
94 | COc1ccc(-c2nc(CN3CCN(Cc4ccccc4)CC3)c(C)o2)cc1 | -42.2%
95 | CCOc1ccc2nc(N(CCCN(C)C)C(=O)c3ccc(S(=O)(=O)N4CCc5ccccc5C4)cc3)sc2c1.Cl | -1.08%
